This passage reports cell number results from the supplement of paper PMC7156485.

The structures appear in SMILES notation. “And” between values parts separate entries of the source, which are not always exact repeats. Equal values may be shown once. Where a name gives a salt, the structure may show the parent alone. ± gives the standard deviation of the averaged measurements.
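Note: TDF denotes transformed human dermal fibroblasts of mesenchymal origin.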

For the test, the system named is HCC1569. As to the kind of experiment: cell number relative to DMSO (% of DMSO); higher = more cells (less growth inhibition / toxicity). As to conditions: concentration: 10 µM; 24 h. In a few lines:
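Compounds were applied at 10 µM for 24 h at 37 °C, in triplicate, to HCC1569 and TDF cells. The cells were then fixed and stained for H1.0, and nuclei were counterstained with DAPI. Nuclear H1.0 intensity or cell number is reported relative to the plate control as a percent, taking the median of replicates. Smoothing for positional effects was applied to HCC1569 values only.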
As for `O=C(Nc1ccc(Oc2ccnc3[nH]ccc23)c(F)c1)c1cccn(-c2ccc(F)cc2)c1=O`, the cell number was 102.

In turn, `CCCCCC=CCC=CCC=CCCCCC(=O)O` [γ-Linolenic acid (18:3 n-6)] came in with a cell number of 99.3. As to `CCCCCCCCC(O)C=CC=CC=CC(O)CCCC(=O)O` (stereo not given) [Leukotriene B3], the cell number was determined as 101. For `Cc1nc(Nc2ncc(C(=O)Nc3c(C)cccc3Cl)s2)cc(N2CCN(CCO)CC2)n1` [Dasatinib], the cell number came out at 45.9. With `O=C1NC(=O)C(c2cn(CCCn3ccnc3)c3ccccc23)=C1Nc1ccccc1` [PKCb Inhibitor], the cell number stood at 100. Take `O=C(CCCN1CCC(O)(c2ccc(Cl)cc2)CC1)c1ccc(F)cc1` [Haloperidol]: the cell number is 91 ± 7.7. With `CCCCCC(O)C=CC1C2CC(CO2)C1CC=CCCCC(=O)O` (stereo not given) the figure was 102; with `CC(C)(C)NCC(O)c1ccc(O)c(CO)c1` (stereo not given) [Salbutamol], 99.7. For `NC1CONC1=O` [L-Cycloserine] the value was 102 ± 2.4; for `CC(C)CCNC(C)C1CCC2C3CC=C4CC(O)CCC4(C)C3CCC12C` (stereo not given) [22-Azacholesterol], 104; for `CNC(=C[N+](=O)[O-])NCCSCc1ccc(CN(C)C)o1.Cl` [Ranitidine hydrochloride], 101.

On to `COc1ccc(-c2cc(=S)ss2)cc1` [Anethole-trithione], for which the cell number turned out to be 102.

With `CNC(=O)C1OC(n2cnc3c(NCc4cccc(I)c4)ncnc32)C(O)C1O` (stereo not given), the cell number is 102. Turning to `COc1ccc2c(c1)c(CC(=O)Nc1ccc(NC(C)=O)cc1)c(C)n2C(=O)c1ccc(Cl)cc1` [N-(4-acetamidophenyl)indomethacinamide], the cell number is 78.7. For the molecule `CN1CCN(CC(=O)N2c3ccccc3C(=O)Nc3cccnc32)CC1.Cl.Cl` [Pirenzepine.2HCl], the cell number came out at 101. `CN1CCN(c2ccc3c(c2)NC(=C2C(=O)N=c4cccc(F)c4=C2N)N3)CC1` returned a cell number of 81.3. For `CCCCCC(O)C=CC1C(O)CC(O)C1CCCCCCC(=O)O` (stereo not given) [Prostaglandin F1a] the value was 106; for `COc1cc2c(cc1O)CCC1C2CCC2(C)C(O)CCC12` (stereo not given) [2-methoxyestradiol], 54.3; for `CC(C)(C)c1ccc(S(=O)(=O)C=CC#N)cc1`, 50.3.

`CCCCCC=CCC(O)C=CC=CCCC(=O)O` [Tetranor-12(R)-HETE] yielded a cell number of 104.

For `C#CCCCCCCCCCCCCCCCC(=O)O` [17-Octadecynoic acid], the cell number is 102. For `CC12CCC(=O)C=C1CCC1C2C(O)CC2(C)C1CCC2(O)C(=O)COC(=O)CCC(=O)[O-].[Na+]` (stereo not given) [Hydrocortisone 21-hemisuccinate sodium] the value was 99.5; for `OCc1c[nH]c2ccccc12` [Indole-3-carbinol], 97.5. In turn, `Cl.NC1C=CC=C(C(=O)O)C1` (stereo not given) [Gabaculine hydrochloride] gave a cell number of 103. For `CCCNC1CCc2nc(N)sc2C1` (stereo not given) [Pramipexole] the value was 101; for `COc1ccccc1N1CCN(CCN(C(=O)C2CCCCC2)c2ccccn2)CC1.O=C(O)C=CC(=O)O`, 104.

`CC(C(O)c1ccc(O)cc1)N1CCC(Cc2ccccc2)CC1` (stereo not given) [Ifenprodil tartrate] gave a cell number of 104. `Nc1ncnc2n[nH]c(Nc3ccc(F)cc3)c12`: the cell number was 95.7. With `CCCCCCC(O)CC=CCCCCCCCC(=O)O` (stereo not given) [Ricinoleic acid] the figure was 98.1; with `Cc1ccc(NC(=O)c2cccc(N(C)C)c2)cc1NC(=O)c1ccc(O)cc1`, 92.1 and 95.3.

Turning to `NCCC(O)(P(=O)([O-])O)P(=O)([O-])O.O.O.O.O.O.[Na+].[Na+]` [Pamidronate.2Na.5H2O], the cell number is 101. With `O=C(O)Cc1c[nH]c2ccc(O)cc12` [5-Hydroxyindolacetic acid] the figure was 104; with `CCCCc1oc2ccccc2c1C(=O)c1cc(I)c(OCCN(CC)CC)c(I)c1.Cl` [Amiodarone hydrochloride], 98.5. Turning to `COc1cc(C(=O)OCCC[NH+]2CCC[NH+](CCCOC(=O)c3cc(OC)c(OC)c(OC)c3)CC2)cc(OC)c1OC.[Cl-].[Cl-]` [Dilazep hydrochloride], the cell number turned out to be 94.8. With `CCNC(=O)CC[C@H](N)C(=O)O` [L-Theanine] the figure was 103; with `CCCC1OC2CC3C4CCC5=CC(=O)C=CC5(C)C4C(O)CC3(C)C2(C(=O)CO)O1` (stereo not given) [Budesonide], 97.2. `Cl.NCCc1ccc(O)c(O)c1` [Dopamine hydrochloride] displayed a cell number of 106.

In turn, `CN1C(CC(=O)c2ccccc2)CCCC1CC(O)c1ccccc1` (stereo not given) [Lobeline] had a cell number of 103. Turning to `Cl.c1ccc(C2CN3CCSC3=N2)cc1` (single isomer, unassigned; (-)) [(-)-Tetramisole hydrochloride], the cell number was 108. For the molecule `NCCS(=O)O` [Hypotaurine], the cell number is 106.
